# High-throughput results: PubChem, National Center for Advancing Translational Sciences (NCATS)
# BAZ2B inh = inhibitors of human BAZ2B bromodomain; Q9UIF8; AlphaScreen BAZ2B-H3K14Ac peptide displacement; Potency, µM (doses to about 114 µM), inactives show top-dose activity change, negative = inhibition, hits mostly inhibitors; 360,000 tested, 4.4% active; further: on the % scale 0 is the no-effect control and ±100 the full control effect; nearly all actives have a fitted effect of over 60% in size
#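 Compounds, titrated to a top concentration of 110 uM, were incubated 30 min at room temperature with preformed BAZ2B/acetyl-K14 H3 peptide complex (50 nM each). Proximity signal was measured by AlphaScreen after 20 min with beads.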
# L3MBTL1 block = inhibitors of human L3MBTL1; Potency, µM (titrated, usually from 57.1 µM), without a hit: at the highest dose activity, negative = inhibition, hits mostly inhibitors; AlphaScreen L3MBTL1–H3K9me1 peptide binding; 230,000 tested, 0.66% active; Q9Y468; further: on the % scale 0 is the no-effect control and ±100 the full control effect; nearly all actives have a fitted effect of over 60% in size
# Target sequence (Q9Y468 whole entry, looked up): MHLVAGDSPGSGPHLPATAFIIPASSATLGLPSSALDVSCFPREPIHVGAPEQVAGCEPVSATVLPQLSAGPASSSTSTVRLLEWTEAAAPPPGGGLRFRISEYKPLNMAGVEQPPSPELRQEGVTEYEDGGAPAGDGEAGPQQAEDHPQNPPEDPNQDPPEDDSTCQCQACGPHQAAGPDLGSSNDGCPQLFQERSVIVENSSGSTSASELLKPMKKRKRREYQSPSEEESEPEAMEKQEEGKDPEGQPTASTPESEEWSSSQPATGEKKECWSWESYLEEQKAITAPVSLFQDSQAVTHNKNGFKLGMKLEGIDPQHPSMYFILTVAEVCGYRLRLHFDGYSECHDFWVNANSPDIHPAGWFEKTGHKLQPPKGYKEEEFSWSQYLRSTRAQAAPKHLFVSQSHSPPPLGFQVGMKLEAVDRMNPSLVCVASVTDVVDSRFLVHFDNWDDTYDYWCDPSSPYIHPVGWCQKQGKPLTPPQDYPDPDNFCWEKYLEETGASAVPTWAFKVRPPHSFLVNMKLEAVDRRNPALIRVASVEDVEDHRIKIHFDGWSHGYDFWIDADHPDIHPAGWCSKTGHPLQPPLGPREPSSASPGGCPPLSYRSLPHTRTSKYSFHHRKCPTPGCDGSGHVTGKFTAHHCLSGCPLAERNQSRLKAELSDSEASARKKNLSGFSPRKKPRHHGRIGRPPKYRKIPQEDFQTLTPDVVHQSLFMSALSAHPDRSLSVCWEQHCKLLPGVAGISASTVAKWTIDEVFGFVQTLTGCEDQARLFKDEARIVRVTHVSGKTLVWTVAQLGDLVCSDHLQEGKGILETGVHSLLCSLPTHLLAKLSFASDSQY
#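 L3MBTL1 50 nM + b-AHA-H3(1-15)K9me1 75 nM, 30 min RT; compound added, 30 min RT; streptavidin donor/Ni-chelate acceptor beads 10 ug/mL each final, 30 min RT dark; AlphaScreen read.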
# JMJD2A Tudor = JMJD2A Tudor domain (human) inhibition | O75164 | AlphaScreen JMJD2A-Tudor / H3K4me3 peptide binding | Potency, µM (top dose mostly 114 µM), for inactives: top-dose activity change, negative = inhibition, most hits filed as inhibitors | 390,000 tested, 4.4% active | AID 504339; further: on the % scale 0 is the no-effect control and ±100 the full control effect; nearly all actives have a fitted effect of over 50% in size
# HP1b chromo inh = HP1-beta chromodomain-methylated histone interaction inhibition. P83916. AlphaScreen HP1-beta / biotin-H3K9me3 peptide binding. Potency, µM (titrated, usually from 114 µM), without a hit: at the top dose activity change, negative = inhibition, actives largely listed as inhibitors. 390,000 tested, 0.56% active. AID 540317; further: nearly all actives have a fitted effect of over 70% in size
#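 Compound inhibition of the preformed complex between 50 nM HP1-beta and 50 nM biotinylated H3K9me3 peptide was read by AlphaScreen. Buffer was PBS pH 7.4 with 0.01% Tween-20. Incubations ran 30 min at room temperature, with 10 ug/mL donor/acceptor beads.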
# G9a inh = G9a (human) methyltransferase inhibition. 350,000 tested, 8.8% active. Q96KQ7. Potency, µM (highest dose often 102 µM), for inactives: top-dose activity, negative = inhibition, actives largely listed as inhibitors. G9a H3K9 monomethylation, AlphaScreen, 2 h; further: on the % scale 0 is the no-effect control and ±100 the full control effect; nearly all actives have a fitted effect of over 75% in size
#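 Chemiluminescent proximity detection of H3K9 monomethylation, read after 10 min bead incubation in the dark. Reaction: 20 nM G9a, 500 nM biotin-H3K9 peptide, 20 uM SAM cofactor, 2 h, room temperature, following 15 min enzyme-compound preincubation.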
# Sfp inh = Sfp phosphopantetheinyl transferase inhibition | Q9F4F7 | 310,000 tested, 3.5% active | Potency, µM, without a hit: largest response in the series, negative = inhibition, actives largely listed as inhibitors | AID 1490 | Biochemical Sfp PPTase activity, qHTS;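 further: the enzyme is Sfp with the accession as filed and its product quenches rhodamine fluorescence; 0% = enzyme reaction without inhibitor and -100% = no enzyme wells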
#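 Step 1, compound plus 15 nM Sfp-PPTase, 15 min, room temperature. Step 2, add rhodamine-CoA (5 uM) and BHQ-2-YbbR (12.5 uM). Step 3, read 525/598 nm fluorescence at 0 and 30 min.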
# * = called active by the depositor; ? = inconclusive; . = no result given; ! = a repeat was not active; [ ] = remark or other dose. In the library only some 12% were active in any assay of this set; here they are far more common. The call rests on the fitted dose curve; in most records, active means well fitted curve in the direction sought with a large enough effect; inconclusive means small, poorly fitted or top-dose-only effect, or another doubt; inactive means no such curve, though single readings can be large; an effect the other way counts as inactive or inconclusive. Potency means the concentration at half of the fitted maximal effect.
SMILES,BAZ2B inh,L3MBTL1 block,JMJD2A Tudor,HP1b chromo inh,G9a inh,Sfp inh
O=C(Oc1ccccc1C(=S)N1CCOCC1)c1cccc([N+](=O)[O-])c1,-15.0%,.,?,4.3%,79.4µM*,6.2%
O=C(NCCc1ccccc1)c1cc(Sc2cccc(Cl)c2)nc2ccccc12,15.8%,.,5.5%,41.4%,20.6%[59 µM],.
O=C(NC1CCCCC1)c1ccc2c(c1)sc1nc(-c3ccccc3)cn12,3.9%,.,-9.9%,16.0%,3.2%[59 µM],.
Cc1onc(-c2ccccc2Cl)c1C(=O)Nc1sc2c(c1C#N)CCC2,-31.8%,-30.0%,?,?,10µM*,17.8µM*
CC1(C)OC2C(CO)OC(n3cnc4c(=S)nc[nH]c43)C2O1 (stereo not drawn),50.1µM*,5.2%,?,?,8.91µM*,15.8µM*
CCOc1ccc(NC(=O)c2ccc3c(=O)n4nc(Nc5ccccc5C)sc4nc3c2)cc1,-13.2%,.,1.0%,44.6%,?,.
O=C(COC(=O)c1cccc(C(=O)OCC(=O)NC2CCCCC2)n1)NC1CCCCC1,11.8%,14.9%,?,28.7%,50.1µM*,10.6%
CCNc1nc(NCC)nc(N(C)N)n1,25.1µM*,?,28.2µM*,50.3%,27.4%,10.4%
COc1cc(OC)cc(C(=O)N2CCC(N3CCN(c4ccccc4OC)CC3)CC2)c1,50.1µM*,-2.8%,1.12µM*,?,7.94µM*,-51.6%
Fc1ccc(COc2ccc(Br)cc2CNCc2ccncc2)cc1,50.1µM*,-1.2%,?,16.6%,50.1µM*,-1.6%
COc1ccc(Cl)cc1NC(=O)c1cc2ccc3ccc(C)[nH]c3c2n1,4.5%[57.1 µM],.,-18.8%,1.8%,?,.
Cc1ccccc1-c1cn(-c2ccccc2)c(=S)[nH]1,?,.,?,-19.3%,1.41µM*,?
CN(C)c1ccc(/C=N/NC(=O)c2ccccc2)cc1,-29.5%,-2.7%,-17.4%,27.7%,-40.8%,18.8%
Cc1cc(C)nc(SCNC(=O)c2ccc(F)cc2)n1,-0.9%,1.6%,-35.3%,47.9%,?,50.1µM*
CC(NC(=O)c1ccc(N(C)C)cc1)c1ccc(F)cc1 (stereo not drawn),-15.5%,-0.3%,-24.7%,21.7%,14.2%,10.4%
CCn1c(=O)cc(N2CCN(Cc3ccccc3)CC2)[nH]c1=O,9.4%,0.0%,3.5%,30.4%,3.1%,7.5%
CSCC[C@@H](C(=O)Nc1cccc(F)c1)N1Cc2ccccc2C1=O,-34.1%,.,-24.2%,25.5%,17.8µM*,.
CC(N)(C(=O)O)c1ccc(C(=O)O)cc1 (stereo not drawn),.,.,.,.,17.5%[12.7 µM],56.2µM*
CCOC(=O)c1c(NC(=O)c2cc(-c3ccc(Br)cc3)on2)sc(C)c1C,3.1%,.,-18.8%,-9.8%,2.82µM*,.
Cn1c(=O)c2c(nc(CN3CCN(C(=O)c4ccco4)CC3)n2Cc2ccc(Cl)cc2)n(C)c1=O,?,-4.6%,7.4%,27.3%,50.1µM*,1.9%
COC(=O)C1=C(C)NC(C)=C(C(=O)OC)C1c1ccc(-c2cccc(Cl)c2Cl)o1,-1.9%,13.0%,-10.7%,34.2%,-17.9%[59 µM],?
CC#CCN1c2ccccc2[C@]23C[C@@H](C(=O)OC)N(C(=O)c4cccs4)C2=NC(C(=O)OC)=C(C(=O)OC)[C@H]13,.,.,.,.,.,-0.3%
COCCCn1c(SCC(=O)Nc2ccc(NC(C)=O)cc2)nc2sc3c(c2c1=O)CCC3,-14.2%,.,-14.0%,0.1%,44.7µM*,-1.0%
CCC[C@@H]1C[C@@H](C(=O)N[C@@H]([C@H]2O[C@H](SC)[C@H](O)[C@@H](O)[C@H]2O)[C@@H](C)O)N(C)C1,.,.,.,.,-23.6%[59 µM],-3.5%
CCC(C)NS(=O)(=O)c1ccc(S(=O)(=O)N2CC=C(c3ccc(F)cc3)CC2)cc1 (stereo not drawn),-25.9%,-9.1%,?,?,10µM*,15.4%
SMILES,BAZ2B inh,L3MBTL1 block,JMJD2A Tudor,HP1b chromo inh,G9a inh,Sfp inh
CCOC(=O)c1c(C)[nH]c(C)c1S(=O)(=O)NCc1cc(C)ccc1C,50.1µM*,.,?,16.8%,?,3.2%
CNC(=O)C1CCC(Cn2c(=O)c3sccc3n(CC(=O)Nc3ccc(C)c(F)c3)c2=O)CC1 (stereo not drawn),-0.9%,.,-13.0%,30.7%,15.0%[59 µM],.
COc1cc(-c2cc(-c3ccccc3)nc(SCC(=O)O)c2C#N)cc(OC)c1OC,-0.3%,.,-8.0%,-17.9%,50.1µM*,-17.8%
Cc1cccc(NC(=S)N2CCN(S(=O)(=O)c3ccccc3)CC2)c1,-22.9%,.,-19.2%,29.8%,?,3.5%
CCOc1cc(C2c3c(oc4ccc(F)cc4c3=O)C(=O)N2Cc2ccco2)ccc1O (stereo not drawn),-5.1%,.,-10.0%,25.7%,-27.2%[59 µM],.
CCn1cc(CN2CCc3c([nH]c4ccccc34)C2c2cccc(O)c2)c(C)n1 (stereo not drawn),?,-0.8%,-17.6%[57.1 µM],-6.0%,?,-0.2%
CCCCCCCCCCCCCCCC[n+]1cccc2ccccc21,50.1µM*,19.8%,?,-12.9%,6.31µM*,25.1µM*
O=C(Nc1nnc(-c2ccco2)o1)C1CCCCC1,?,?,89.1µM*,33.9%,?,-1.9%
CCC1CN(C(=O)Nc2ccccc2C(F)(F)F)c2ccccc2S1 (stereo not drawn),-36.5%,.,?,0.3%,-18.2%[59 µM],.
COC(=O)C1=C(C)N(c2ccccc2)/C(=C/c2ccco2)C1=O,-5.8%,4.1%,-6.9%,17.8%,.,-9.0%
Oc1cccc(/C=C/c2ccc3cccc(O)c3n2)c1,?,.,-24.7%,-6.5%,-14.7%,-7.1%
CCNC(=S)Nc1cc(C)ccn1,-2.2%,-3.0%,-16.6%,27.6%,1µM*,?
Cc1ccc(CC(=O)Nc2ncc([N+](=O)[O-])s2)cc1,-30.0%,-7.0%,-21.0%,12.3%,-27.1%,5.8%
CC(/C=C/C(=O)NO)=C\[C@@H](C)C(=O)c1ccc(N(C)C)cc1,.,.,.,.,15.8µM*!,11.2%
Cc1ccn2c(NCc3ccc4c(c3)OCO4)c(-c3ccc(O)cc3)nc2c1,2.8%,.,-2.2%,14.1%,11.1%[59 µM],-8.7%
CCOC(=O)C(CC)Sc1nc2c(c(=O)[nH]c(=O)n2C)n1C/C=C(/C)Cl (stereo not drawn),-3.2%,-3.6%,17.8µM*,-10.7%,?,14.1µM*
CN(C)Cc1ccccc1-c1nc(NCc2ccccc2)c2ccccc2n1,.,.,.,.,.,-6.1%
COC(=O)C1C2C=CC3(CN(Cc4ccco4)C(=O)C13)O2 (stereo not drawn),-3.9%,-2.5%[11.4 µM],-8.0%,35.0%,?,12.6µM*
O=C1CCc2cc(S(=O)(=O)Nc3ccc4c(c3)CCC4)ccc2N1,.,.,-10.6%,.,.,.
Cc1ccc2oc(C(=O)Nc3c(C(=O)Nc4ccccc4)oc4ccccc34)cc(=O)c2c1,3.4%,.,-20.1%,32.1%,-5.8%[59 µM],.
CCCN1CCN(CCNC(=O)Nc2cc(Cl)c(OC)cc2OC)CC1,-10.8%,.,-17.3%,17.7%,-38.2%[59 µM],.
